Test results taken from PubChem BioAssay (NCATS).
Results filed as inconclusive are left out. Activity calls are given as the source filed them. Unless noted, calls follow the shape of the full dose curve.

How the values were obtained:
[1] = Primary qHTS for inhibitors of SARS-S pseudo-typed particle cell entry (AID 1479145); also: nearly all actives have a fitted effect of over 45% in size
[2] = Primary qHTS for Huh7 cytotoxicity: counterscreen for inhibitors of MERS-S pseudotyped particle cell entry (AID 1479147); as to activity change, negative = cytotoxicity: % is scaled to controls: 0 for no effect and ±100 for the full control effect
[3] = Primary qHTS for inhibitors of MERS-S pseudo-typed particle cell entry (AID 1479149); also: nearly all actives have a fitted effect of over 60% in size
[4] = Primary qHTS for Vero E6 cytotoxicity: counterscreen for inhibitors of SARS-S pseudo-typed particle cell entry (AID 1479150); as to activity change, negative = cytotoxicity: % is scaled to controls: 0 for no effect and ±100 for the full control effect
[5] = molecular target: Protein phosphatase 1D (Homo sapiens) (UniProt O15297); assay: RapidFire Mass Spectrometry qHTS Assay for Modulators of WT P53-Induced Phosphatase 1 (WIP1) (AID 1347424; active = well fitted curve in the direction sought with a large enough effect; an effect the other way counts as inactive or inconclusive;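 also: amount of dephosphorylated VEPPL-S-QETFS peptide product formed by WIP1; series mostly up to about 63 µM; plate controls were DMSO wells for no effect and GSK830371 inhibitor control at 10 µM for full effect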)
How it was run: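 10 nM WIP1 preincubated with compounds 1 hr at room temperature in pH 7.5 Tris buffer with 30 mM MgCl2, 1 mM TCEP; 2 uM VEPPL-pS-QETFS phosphopeptide for 5 min, formic acid quench; dephosphorylated product quantified by RapidFire MS against labelled standard.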

[6] = Primary qHTS for inhibitors of La Crosse Virus (LACV) - induced cell death in SH-SY5Y cells (AID 1508616; active = well fitted curve in the direction sought with a large enough effect; an effect the other way counts as inactive or inconclusive;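 also: top concentration of the series differs between compounds; 0% = infected DMSO wells and 100% = uninfected DMSO wells; higher means more rescue of cells from virus-induced death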)
How it was run: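 Protection against LACV-induced cell death is scored in SH-SY5Y cells exposed to compounds and virus (0.01 MOI) for 6 days. Data normalized to virus-infected DMSO wells and virus-free DMSO wells.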

[7] = molecular target: Calcium and integrin-binding protein 1 (Homo sapiens) (UniProt Q99828); assay: Primary qHTS for Identification of Calcium Integrin Binding Protein 1 (CIB1) Competitor (AID 1508620; active = well fitted curve in the direction sought with a large enough effect; an effect the other way counts as inactive or inconclusive;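 also: GST tagged CIB1 binding a fluorescein labelled alphaIIb integrin peptide tracer; top concentration of the series differs between compounds; % is scaled to controls: 0 for no effect and ±100 for the full control effect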)
How it was run: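 Fluorescence polarization competition: GST-tagged CIB1 (1 uM final) preincubated with compound 15 min at room temperature, then FITC-labelled alphaIIb peptide (100 nM final) added. After 15 min at room temperature, polarization read at Ex 480/Em 540.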

[8] = molecular target: Protein phosphatase 1D (Homo sapiens) (UniProt O15297); assay: Rhodamine-PBP qHTS Assay for Modulators of WT P53-Induced Phosphatase 1 (WIP1) (AID 1347425; active = well fitted curve in the direction sought with a large enough effect; an effect the other way counts as inactive or inconclusive; also: % of control where 0% means no effect)
How it was run: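 Steps: enzyme with Rh-PBP sensor and compounds, room-temperature incubation of 1 hr, baseline read, addition of VEPPL-pS-QETFS (10 uM final), kinetic fluorescence reads at 525/598 nm. Activity equals final minus baseline signal.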

Sequence of Protein phosphatase 1D (Homo sapiens) (O15297 whole entry, looked up): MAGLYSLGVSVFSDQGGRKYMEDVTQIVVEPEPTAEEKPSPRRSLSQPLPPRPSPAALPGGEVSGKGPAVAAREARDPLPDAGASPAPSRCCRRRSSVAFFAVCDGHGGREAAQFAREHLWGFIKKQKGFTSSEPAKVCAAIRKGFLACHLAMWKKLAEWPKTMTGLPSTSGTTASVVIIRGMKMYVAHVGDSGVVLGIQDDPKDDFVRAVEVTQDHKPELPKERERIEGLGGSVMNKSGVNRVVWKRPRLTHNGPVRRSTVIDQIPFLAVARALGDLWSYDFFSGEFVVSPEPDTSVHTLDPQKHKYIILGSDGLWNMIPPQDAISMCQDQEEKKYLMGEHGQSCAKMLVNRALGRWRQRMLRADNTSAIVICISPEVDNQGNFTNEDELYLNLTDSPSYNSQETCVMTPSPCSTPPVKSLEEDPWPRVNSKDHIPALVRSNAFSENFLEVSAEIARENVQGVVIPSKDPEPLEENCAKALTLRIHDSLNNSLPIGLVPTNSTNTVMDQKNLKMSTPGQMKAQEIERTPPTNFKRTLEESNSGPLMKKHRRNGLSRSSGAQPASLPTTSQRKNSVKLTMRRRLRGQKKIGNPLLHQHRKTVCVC
Sequence of Calcium and integrin-binding protein 1 (Homo sapiens) (Q99828 whole entry, looked up): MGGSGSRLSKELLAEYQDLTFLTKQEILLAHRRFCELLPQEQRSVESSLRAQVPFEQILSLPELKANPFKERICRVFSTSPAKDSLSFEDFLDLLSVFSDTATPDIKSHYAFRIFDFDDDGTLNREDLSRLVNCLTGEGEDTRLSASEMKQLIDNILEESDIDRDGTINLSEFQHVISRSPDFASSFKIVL

CCOC(=O)c1ccc(O)cc1
inactive: Potency [1] | Potency [2] | Potency [3] | Potency [4]

NC(N)=Nc1nc(CSCC/C(N)=N/S(N)(=O)=O)cs1
inactive: Potency [1] | Potency [2] | Potency [3] | Potency [4]

O=C(O)/C=C\C(=O)O
inactive: Potency [1] | Potency [2] | Potency [3] | Potency [4]

COP(=S)(OC)Oc1cc(Cl)c(Cl)cc1Cl
inactive: Potency [5] | Potency [1] | Potency [2] | Potency [3] | Potency [4] | outcome [6] | Potency [7]

CCCCCC=CCC=CCCCCCCCC(=O)OCC
inactive: Potency [1] | Potency [2] | Potency [3] | Potency [4]

C[C@]12CC[C@H]3[C@@H](CCC4=CC(=O)CC[C@@H]43)[C@@H]1CC[C@@H]2OC(=O)CCc1ccco1
inactive: Potency [5] | Potency [1] | Potency [2] | Potency [3] | Potency [4] | outcome [6] | Potency [7]

CC[C@@]1(O)C(=O)OCc2c1cc1n(c2=O)Cc2c-1nc1ccccc1c2/C=N/OC(C)(C)C
inactive: Potency [1] | Potency [2] | Potency [3]

O=C(O)[C@@H](O)[C@H](O)[C@H](O)[C@@H](O)C(=O)O
inactive: Potency [1] | Potency [2] | Potency [3] | Potency [4]

NC(=O)c1ncn([C@@H]2O[C@H](CO)[C@@H](O)[C@H]2O)c1O
inactive: Potency [1] | Potency [2] | Potency [3] | Potency [4]

CC(C)(C)c1ccc(O)cc1
inactive: Potency [5] | outcome [8] | Potency [1] | Potency [3] | outcome [6]

Nc1nc2[nH]cc(CCc3ccc(C(=O)N[C@@H](CCC(=O)O)C(=O)O)cc3)c2c(=O)[nH]1
inactive: Potency [1] | Potency [2] | Potency [3] | Potency [4]

NS(=O)(=O)c1cc(-c2nn[nH]n2)c(NCc2cccs2)cc1Cl
inactive: Potency [1] | Potency [2] | Potency [3] | Potency [4]

O=c1[nH]c(=O)n([C@H]2C[C@H](O)[C@@H](CO)O2)cc1I
inactive: Potency [1] | Potency [2] | Potency [3] | Potency [4]

CCCCOC(=O)c1ccc(N)cc1
inactive: Potency [1] | Potency [2] | Potency [3] | Potency [4]

Nc1ccn(C[C@@H](CO)OCP(=O)(O)O)c(=O)n1
inactive: outcome [1] inactive [at 0.573 µM] | outcome [2] inactive [at 0.573 µM] | outcome [3] inactive [at 0.573 µM] | activity change, negative = cytotoxicity [4] -5.43% [at 0.573 µM]

N#Cc1ccc(C(c2ccc(C#N)cc2)n2cncn2)cc1
inactive: Potency [1] | Potency [2] | Potency [3] | Potency [4]

CC(=O)c1ccc(S(=O)(=O)NC(=O)NC2CCCCC2)cc1
inactive: Potency [1] | Potency [2] | Potency [3] | Potency [4]

Nc1nc(-c2ccccc2)c(Br)c(=O)[nH]1
inactive: Potency [1] | Potency [2] | Potency [3] | Potency [4]

Cc1cnc(NC(=O)C2=C(O)c3ccccc3S(=O)(=O)N2C)s1
inactive: Potency [1] | Potency [2] | Potency [3]

CCOP(=S)(OCC)Oc1ccc2c(C)c(Cl)c(=O)oc2c1
inactive: Potency [5] | Potency [2] | Potency [3] | Potency [4] | outcome [6]

Cc1cc(NS(=O)(=O)c2ccc(N)cc2)no1
inactive: Potency [1] | Potency [2] | Potency [3] | Potency [4]

CC(C)CN(C[C@@H](O)[C@H](Cc1ccccc1)NC(=O)O[C@H]1CO[C@H]2OCC[C@H]21)S(=O)(=O)c1ccc(N)cc1
inactive: Potency [1] | Potency [2] | Potency [3] | Potency [4]

NC(=O)NC1N=C([O][Al])NC1=O (stereo not given)
inactive: Potency [1] | Potency [2] | Potency [3] | Potency [4]

O=C(O)Cc1sc(-c2ccccc2)nc1-c1ccc(Cl)cc1
inactive: Potency [1] | Potency [2] | Potency [3] | Potency [4]

COC(=O)[C@@H]1[C@H]2C[C@H]3c4[nH]c5ccccc5c4CCN3C[C@@H]2CC[C@@H]1O
inactive: Potency [1] | Potency [2] | Potency [3] | Potency [4]

CC(C)=CCC/C(C)=C/CC/C(C)=C/CCC(=O)OC/C=C(\C)CCC=C(C)C
inactive: Potency [1] | Potency [2] | Potency [3]

Cc1c(Nc2ncccc2C(=O)O)cccc1C(F)(F)F
inactive: Potency [1] | Potency [2] | Potency [3] | Potency [4]

Cc1noc(NS(=O)(=O)c2ccc(N)cc2)c1C
inactive: Potency [1] | Potency [2] | Potency [3] | Potency [4]

Cc1nnc(NS(=O)(=O)c2ccc(N)cc2)s1
inactive: Potency [1] | Potency [2] | Potency [3] | Potency [4]

C[C@@H](N)[C@@H](O)c1ccccc1
inactive: Potency [5] | outcome [8] | Potency [1] | Potency [2] | Potency [3] | Potency [4] | outcome [6] | Potency [7]

NNC(=O)c1ccncc1
inactive: Potency [1] | Potency [2] | Potency [3] | Potency [4]

CC(=O)OCC(=O)[C@@]1(O)CC[C@H]2[C@@H]3CCC4=CC(=O)C=C[C@]4(C)[C@@]3(F)[C@@H](O)C[C@@]21C
inactive: Potency [1] | Potency [2] | Potency [3] | Potency [4]

CC1CC(OC(=O)c2ccccc2O)CC(C)(C)C1 (stereo not given)
inactive: Potency [1] | Potency [2] | Potency [3] | Potency [4]

C[C@@H]1O[C@@H](OC[C@H]2O[C@@H](Oc3c(-c4ccc(O)c(O)c4)oc4cc(O)cc(O)c4c3=O)[C@H](O)[C@@H](O)[C@@H]2O)[C@H](O)[C@H](O)[C@H]1O
inactive: Potency [1] | Potency [2] | Potency [3] | Potency [4]
